Targets include dAsCas12a Ultra (Acidaminococcus sp., UniProt U2UMQ6 1-1307, M537R;F870L;D908A;E993A;D1235A); dAsCas12a S542R (Acidaminococcus sp., UniProt U2UMQ6 1-1307, S542R;D908A;E993A;D1235A); d-enCas12a (Acidaminococcus sp., UniProt U2UMQ6 1-1307, E174R;S542R;K548R;D908A;E993A;D1235A); d-enCas12a-Ultra (Acidaminococcus sp., UniProt U2UMQ6 1-1307, E174R;S542R;K548R;M537R;F870L;D908A;E993A;D1235A); dAsCas12a E174R (Acidaminococcus sp., UniProt U2UMQ6 1-1307, E174R;D908A;E993A;D1235A); dAsCas12a K548R (Acidaminococcus sp., UniProt U2UMQ6 1-1307, K548R;D908A;E993A;D1235A).

Assay in all cases: Spec-seq (native PAGE EMSA with sequencing of bound and unbound); 25 mM Tris-HCl pH 7.4, 150 mM KCl, 5 mM MgCl2, 10% glycerol, 1 mM DTT, 40 ng/uL salmon sperm DNA; 400 nM Cas12a, 480 nM crRNA, 50 nM library, 37 C 1 h; native PAGE at room temperature; high values mean tight binding
What all share (conditions): protein: recombinant

Drawing on paper PMC8222333, “AsCas12a ultra nuclease facilitates the rapid generation of therapeutic cell medicines”, this text covers binding signal for 15 molecules.

B1: TGGT (dsDNA)
DNA 1: GCTATCTAGTGCTCAGTACGCACTGTGGTAGGAAACTTCTGGCAGGACCAGGTCATGAGATCGGAAGAGCACACGTCTGAACTCCAGTCA
DNA 2: TGACTGGAGTTCAGACGTGTGCTCTTCCGATCTCATGACCTGGTCCTGCCAGAAGTTTCCTACCACAGTGCGTACTGAGCACTAGATAGC
RNA: AAUUUCUACUCUUGUAGAUAGGAAACUUCUGGCAGGACC
On to B1, for which the binding signal is -8.76 lnKA with dAsCas12a Ultra, -8.26 lnKA in the test with dAsCas12a S542R, -5.72 lnKA with d-enCas12a and -3.36 lnKA with d-enCas12a-Ultra.

B2: TGTT (dsDNA)
DNA 1: GCTATCTAGTGCTCAGTACGCACTGTGTTAGGAAACTTCTGGCAGGACCAGGTCATGAGATCGGAAGAGCACACGTCTGAACTCCAGTCA
DNA 2: TGACTGGAGTTCAGACGTGTGCTCTTCCGATCTCATGACCTGGTCCTGCCAGAAGTTTCCTAACACAGTGCGTACTGAGCACTAGATAGC
RNA: AAUUUCUACUCUUGUAGAUAGGAAACUUCUGGCAGGACC
Regarding B2, the binding signal with dAsCas12a Ultra is -7.9 lnKA; in the test with dAsCas12a E174R, -8.41 lnKA; with dAsCas12a S542R, -7.82 lnKA; with d-enCas12a, -3.23 lnKA; with d-enCas12a-Ultra, -0.889 lnKA.

B3: ACAT (dsDNA)
DNA 1: GCTATCTAGTGCTCAGTACGCACTGACATAGGAAACTTCTGGCAGGACCAGGTCATGAGATCGGAAGAGCACACGTCTGAACTCCAGTCA
DNA 2: TGACTGGAGTTCAGACGTGTGCTCTTCCGATCTCATGACCTGGTCCTGCCAGAAGTTTCCTATGTCAGTGCGTACTGAGCACTAGATAGC
RNA: AAUUUCUACUCUUGUAGAUAGGAAACUUCUGGCAGGACC
For B3, the binding signal was -8.97 lnKA in the test with dAsCas12a E174R, -8.62 lnKA in the test with dAsCas12a S542R, -5.81 lnKA with d-enCas12a and -3.49 lnKA in the test with d-enCas12a-Ultra.

B4: AAAT (dsDNA)
DNA 1: GCTATCTAGTGCTCAGTACGCACTGAAATAGGAAACTTCTGGCAGGACCAGGTCATGAGATCGGAAGAGCACACGTCTGAACTCCAGTCA
DNA 2: TGACTGGAGTTCAGACGTGTGCTCTTCCGATCTCATGACCTGGTCCTGCCAGAAGTTTCCTATTTCAGTGCGTACTGAGCACTAGATAGC
RNA: AAUUUCUACUCUUGUAGAUAGGAAACUUCUGGCAGGACC
In the case of B4, the binding signal is -8.92 lnKA in the test with dAsCas12a E174R, -8.45 lnKA in the test with dAsCas12a S542R, -5.69 lnKA with d-enCas12a and -3.07 lnKA in the test with d-enCas12a-Ultra.

B5: TTCG (dsDNA)
DNA 1: GCTATCTAGTGCTCAGTACGCACTGTTCGAGGAAACTTCTGGCAGGACCAGGTCATGAGATCGGAAGAGCACACGTCTGAACTCCAGTCA
DNA 2: TGACTGGAGTTCAGACGTGTGCTCTTCCGATCTCATGACCTGGTCCTGCCAGAAGTTTCCTCGAACAGTGCGTACTGAGCACTAGATAGC
RNA: AAUUUCUACUCUUGUAGAUAGGAAACUUCUGGCAGGACC
With B5, the binding signal was -6.85 lnKA with dAsCas12a Ultra; -7.11 lnKA in the test with dAsCas12a E174R; -3.01 lnKA with dAsCas12a S542R; -8.63 lnKA with dAsCas12a K548R; -1.14 lnKA with d-enCas12a; -0.323 lnKA with d-enCas12a-Ultra.

B6: ACCT (dsDNA)
DNA 1: GCTATCTAGTGCTCAGTACGCACTGACCTAGGAAACTTCTGGCAGGACCAGGTCATGAGATCGGAAGAGCACACGTCTGAACTCCAGTCA
DNA 2: TGACTGGAGTTCAGACGTGTGCTCTTCCGATCTCATGACCTGGTCCTGCCAGAAGTTTCCTAGGTCAGTGCGTACTGAGCACTAGATAGC
RNA: AAUUUCUACUCUUGUAGAUAGGAAACUUCUGGCAGGACC
Take B6: the binding signal was -8.9 lnKA with dAsCas12a E174R, -7.8 lnKA with dAsCas12a S542R, -5.41 lnKA in the test with d-enCas12a and -2.23 lnKA in the test with d-enCas12a-Ultra.

B7: ATAG (dsDNA)
DNA 1: GCTATCTAGTGCTCAGTACGCACTGATAGAGGAAACTTCTGGCAGGACCAGGTCATGAGATCGGAAGAGCACACGTCTGAACTCCAGTCA
DNA 2: TGACTGGAGTTCAGACGTGTGCTCTTCCGATCTCATGACCTGGTCCTGCCAGAAGTTTCCTCTATCAGTGCGTACTGAGCACTAGATAGC
RNA: AAUUUCUACUCUUGUAGAUAGGAAACUUCUGGCAGGACC
In the case of B7, the binding signal with dAsCas12a E174R was -8.88 lnKA; with dAsCas12a S542R, -8.31 lnKA; with d-enCas12a, -5.6 lnKA; with d-enCas12a-Ultra it was -3.31 lnKA.

B8: TTAT (dsDNA)
DNA 1: GCTATCTAGTGCTCAGTACGCACTGTTATAGGAAACTTCTGGCAGGACCAGGTCATGAGATCGGAAGAGCACACGTCTGAACTCCAGTCA
DNA 2: TGACTGGAGTTCAGACGTGTGCTCTTCCGATCTCATGACCTGGTCCTGCCAGAAGTTTCCTATAACAGTGCGTACTGAGCACTAGATAGC
RNA: AAUUUCUACUCUUGUAGAUAGGAAACUUCUGGCAGGACC
As to B8, the binding signal was -8.23 lnKA with dAsCas12a Ultra; -8.07 lnKA with dAsCas12a E174R; -7.55 lnKA with dAsCas12a S542R; -4.53 lnKA with d-enCas12a; -2.12 lnKA in the test with d-enCas12a-Ultra.

B9: TTGG (dsDNA)
DNA 1: GCTATCTAGTGCTCAGTACGCACTGTTGGAGGAAACTTCTGGCAGGACCAGGTCATGAGATCGGAAGAGCACACGTCTGAACTCCAGTCA
DNA 2: TGACTGGAGTTCAGACGTGTGCTCTTCCGATCTCATGACCTGGTCCTGCCAGAAGTTTCCTCCAACAGTGCGTACTGAGCACTAGATAGC
RNA: AAUUUCUACUCUUGUAGAUAGGAAACUUCUGGCAGGACC
Regarding B9, the binding signal is -7.84 lnKA with dAsCas12a Ultra; -8.2 lnKA in the test with dAsCas12a E174R; -7.64 lnKA in the test with dAsCas12a S542R; -5.22 lnKA with d-enCas12a; -2.4 lnKA with d-enCas12a-Ultra.

B10: TTAG (dsDNA)
DNA 1: GCTATCTAGTGCTCAGTACGCACTGTTAGAGGAAACTTCTGGCAGGACCAGGTCATGAGATCGGAAGAGCACACGTCTGAACTCCAGTCA
DNA 2: TGACTGGAGTTCAGACGTGTGCTCTTCCGATCTCATGACCTGGTCCTGCCAGAAGTTTCCTCTAACAGTGCGTACTGAGCACTAGATAGC
RNA: AAUUUCUACUCUUGUAGAUAGGAAACUUCUGGCAGGACC
Take B10: the binding signal is -8.15 lnKA in the test with dAsCas12a Ultra; -8.42 lnKA in the test with dAsCas12a E174R; -7.46 lnKA with dAsCas12a S542R; -4.03 lnKA with d-enCas12a; -1.65 lnKA with d-enCas12a-Ultra.

B11: AGGG (dsDNA)
DNA 1: GCTATCTAGTGCTCAGTACGCACTGAGGGAGGAAACTTCTGGCAGGACCAGGTCATGAGATCGGAAGAGCACACGTCTGAACTCCAGTCA
DNA 2: TGACTGGAGTTCAGACGTGTGCTCTTCCGATCTCATGACCTGGTCCTGCCAGAAGTTTCCTCCCTCAGTGCGTACTGAGCACTAGATAGC
RNA: AAUUUCUACUCUUGUAGAUAGGAAACUUCUGGCAGGACC
On to B11, for which the binding signal with dAsCas12a E174R was -8.84 lnKA; in the test with dAsCas12a S542R it was -8.44 lnKA; in the test with d-enCas12a, -5.86 lnKA; with d-enCas12a-Ultra, -3.51 lnKA.

B12: AATG (dsDNA)
DNA 1: GCTATCTAGTGCTCAGTACGCACTGAATGAGGAAACTTCTGGCAGGACCAGGTCATGAGATCGGAAGAGCACACGTCTGAACTCCAGTCA
DNA 2: TGACTGGAGTTCAGACGTGTGCTCTTCCGATCTCATGACCTGGTCCTGCCAGAAGTTTCCTCATTCAGTGCGTACTGAGCACTAGATAGC
RNA: AAUUUCUACUCUUGUAGAUAGGAAACUUCUGGCAGGACC
Regarding B12, the binding signal in the test with dAsCas12a E174R was -8.3 lnKA; with dAsCas12a S542R it was -8.21 lnKA; with d-enCas12a it was -3.79 lnKA; with d-enCas12a-Ultra, -1.81 lnKA.

B13: TGTG (dsDNA)
DNA 1: GCTATCTAGTGCTCAGTACGCACTGTGTGAGGAAACTTCTGGCAGGACCAGGTCATGAGATCGGAAGAGCACACGTCTGAACTCCAGTCA
DNA 2: TGACTGGAGTTCAGACGTGTGCTCTTCCGATCTCATGACCTGGTCCTGCCAGAAGTTTCCTCACACAGTGCGTACTGAGCACTAGATAGC
RNA: AAUUUCUACUCUUGUAGAUAGGAAACUUCUGGCAGGACC
As to B13, the binding signal with dAsCas12a Ultra was -7.7 lnKA; with dAsCas12a E174R, -8.19 lnKA; with dAsCas12a S542R, -7.46 lnKA; with dAsCas12a K548R it was -8.2 lnKA; with d-enCas12a, -2.08 lnKA; with d-enCas12a-Ultra, -0.568 lnKA.

B14: ACCA (dsDNA)
DNA 1: GCTATCTAGTGCTCAGTACGCACTGACCAAGGAAACTTCTGGCAGGACCAGGTCATGAGATCGGAAGAGCACACGTCTGAACTCCAGTCA
DNA 2: TGACTGGAGTTCAGACGTGTGCTCTTCCGATCTCATGACCTGGTCCTGCCAGAAGTTTCCTTGGTCAGTGCGTACTGAGCACTAGATAGC
RNA: AAUUUCUACUCUUGUAGAUAGGAAACUUCUGGCAGGACC
In the case of B14, the binding signal in the test with dAsCas12a E174R was -8.92 lnKA; with dAsCas12a S542R, -6.94 lnKA; with d-enCas12a, -4.21 lnKA; with d-enCas12a-Ultra, -0.992 lnKA.

B15: TTGT (dsDNA)
DNA 1: GCTATCTAGTGCTCAGTACGCACTGTTGTAGGAAACTTCTGGCAGGACCAGGTCATGAGATCGGAAGAGCACACGTCTGAACTCCAGTCA
DNA 2: TGACTGGAGTTCAGACGTGTGCTCTTCCGATCTCATGACCTGGTCCTGCCAGAAGTTTCCTACAACAGTGCGTACTGAGCACTAGATAGC
RNA: AAUUUCUACUCUUGUAGAUAGGAAACUUCUGGCAGGACC
Turning to B15, the binding signal was -7.79 lnKA in the test with dAsCas12a Ultra; -7.77 lnKA in the test with dAsCas12a E174R; -7.47 lnKA with dAsCas12a S542R; -4.47 lnKA in the test with d-enCas12a; -1.69 lnKA in the test with d-enCas12a-Ultra.
